Screening results deposited in PubChem BioAssay by several laboratories.
Shown are actives, neighbours in structure and some others; about 6.7% of the full set was active somewhere.
Anthrax LF prot = blocks Bacillus anthracis lethal factor protease; P15917; hit rate 0.12% among 360,000; inhibition, % at 10 µM; multiplex microsphere protease cleavage assay, LF; AID 588501
BoNT-F LC inh = BoNT F light chain protease inhibition | Multiplex microsphere protease cleavage assay, flow cytometry | hit rate 0.22% among 360,000 | inhibition, % at 10 µM; in the data active = inhibition above about 35%, passing the limit was not always enough; inconclusive = no clear call, values can overlap the other calls
BoNT-A LC inh2 = BoNT A light chain protease inhibition. multiplex microsphere protease substrate cleavage, flow cytometry. inhibition, % at 10 µM. hit rate 0.17% among 360,000
GDH-TPI counter-1 = counter-screen for M. tuberculosis FBA inhibitors: GDH-TPI coupled enzymes; GDH-TPI coupled enzyme counterscreen, NADH absorbance; inhibition, % at 4.8 µM; hit rate 1.2% among 360,000; AID 588335; in the data active = inhibition above about 30%
FBA Mtb inh = inhibits M. tuberculosis FBA enzyme; AID 588726; inhibition, % at 1 µM; purified M. tuberculosis FBA, fluorescence read-out; hit rate 2.3% among 360,000; in the data active = inhibition above about 27%
Target sequence (P9WQA3 whole entry, looked up): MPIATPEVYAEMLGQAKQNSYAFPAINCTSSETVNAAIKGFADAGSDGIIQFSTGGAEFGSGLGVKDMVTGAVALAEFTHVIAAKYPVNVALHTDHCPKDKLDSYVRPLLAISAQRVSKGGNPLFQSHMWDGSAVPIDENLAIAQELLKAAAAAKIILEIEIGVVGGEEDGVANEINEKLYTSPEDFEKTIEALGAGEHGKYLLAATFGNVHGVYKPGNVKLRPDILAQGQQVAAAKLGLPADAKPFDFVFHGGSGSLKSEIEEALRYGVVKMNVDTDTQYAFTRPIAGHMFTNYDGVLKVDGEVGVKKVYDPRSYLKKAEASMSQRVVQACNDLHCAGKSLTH
Bead autofluor = compound fluorescence in toxin protease inhibitor counterscreen; compound autofluorescence counterscreen, microsphere flow cytometry; stronger effect = higher value; fluorescence intensity (concentration not given with the values); hit rate 3.1% among 360,000; AID 624483; in the data active = fluorescence intensity above about 16000; inconclusive = no clear call, values can overlap the other calls
Mtb FBA inh conf = Mtb FBA inhibition, confirmed. shares compounds with FBA Mtb inh. purified M. tuberculosis FBA, fluorescence read-out. inhibition, % at 1 µM. hit rate 78% among 5,600; in the data active = inhibition above about 27%
GDH-TPI counter-2 = GDH-TPI inhibition counter-screen for FBA inhibitors | inhibition, % at 1 µM | shares compounds with FBA Mtb inh | hit rate 81% among 5,600 | GDH-TPI coupled enzyme counterscreen, fluorescence; in the data active = inhibition above about 10%
Each line names hits and unclear results; the compound was inactive in the other large screens (follow-up assays come after a bar, where shown). Rule as the data show it, unless noted: active = inhibition above about 30%; inconclusive = no clear call, values can overlap the other calls; inactive = below that.

O=C(CSc1nc2ccccc2c(=O)[nH]1)Nc1ccc(N2CCOCC2)cc1	Bead autofluor inconclusive
COc1ccc2c(c1)cc(C(=O)N[C@@H](Cc1ccccc1)C(=O)O)n2C	FBA Mtb inh 91.7 | Mtb FBA inh conf 121.3 | GDH-TPI counter-2 87.5
CCN(CC)CCN1C(=O)c2ccccc2NC1c1cccc(F)c1 (stereo unspecified)	FBA Mtb inh 50.6 | Mtb FBA inh conf 27.3 | GDH-TPI counter-2 21.3
CCN(CC)CCN1C(=O)c2ccccc2NC1c1ccc(F)cc1 (stereo unspecified)	FBA Mtb inh 45.0 | Mtb FBA inh conf 129.1 | GDH-TPI counter-2 117.2
O=C(CSc1nnc(Cc2cc(=O)[nH]c(=O)[nH]2)n1-c1ccc(Cl)cc1)NC1CCCC1	none
Clc1ccc(Cn2c(/C=C/c3ccco3)nc3ccccc32)cc1	none
Cc1cccc(NC(=O)C2CCN(S(=O)(=O)c3c(C)noc3/C=C/c3ccco3)CC2)n1	none
COc1cccc(OC)c1OCCCc1c(C)n[nH]c1C	none
CCOC(=O)c1c(-c2ccc(C)cc2)cn2ccccc12	FBA Mtb inh 89 | Mtb FBA inh conf 106 | GDH-TPI counter-2 80
Clc1ccc(CNc2cnccn2)cc1	FBA Mtb inh 71 | Mtb FBA inh conf 125 | GDH-TPI counter-2 92
N/C(=N\OC(=O)c1ccoc1)c1ccc(Br)cc1	FBA Mtb inh 38 | Mtb FBA inh conf 155 | GDH-TPI counter-2 150
CCN(CC)C(=O)CN1C(=O)c2cccc3cccc(c23)C1=O	FBA Mtb inh 38 | Mtb FBA inh conf 130 | GDH-TPI counter-2 88
Nc1nccnc1C(=O)OCC(=O)NCCc1ccc(Cl)cc1	FBA Mtb inh 102 | Mtb FBA inh conf inactive | GDH-TPI counter-2 inactive
N#C/C(=C\c1cccs1)Sc1nc2ccccc2s1	FBA Mtb inh 101.0 | Mtb FBA inh conf inactive | GDH-TPI counter-2 inactive
c1cc(-c2ccsc2)n2ccnc2c1	FBA Mtb inh 56.0 | Mtb FBA inh conf 172.5 | GDH-TPI counter-2 137.2
C=C(C)COc1ccc2c(CC)cc(=O)oc2c1	FBA Mtb inh 39.9 | Mtb FBA inh conf 84.8 | GDH-TPI counter-2 69.1
COCc1cc(C)nc(OCC(=O)N/N=C/c2ccccc2O)c1C#N	none
Cc1ccc2nc(-c3ccc(NC(=O)COC(=O)c4ccc(=O)[nH]c4)cc3)sc2c1	FBA Mtb inh 39 | Mtb FBA inh conf 39 | GDH-TPI counter-2 30
COc1ccc(OCC(=O)Nc2cc(-c3nn(C)c(=O)c4ccccc34)ccc2N2CCOCC2)cc1	FBA Mtb inh 27.3 | Mtb FBA inh conf inactive | GDH-TPI counter-2 inactive
CN(C)c1cccc(C(=O)OCc2cc(=O)oc3cc(O)ccc23)c1	FBA Mtb inh 55 | Mtb FBA inh conf active | GDH-TPI counter-2 active
O=C(CN(CCN1CCOCC1)C(=O)Cn1nnc(-c2ccc(F)cc2)n1)NC1CCCCC1	none
CC1=CC(C/C(C)=C/COc2ccc3ccc(=O)oc3c2)OC1=O (stereo unspecified)	FBA Mtb inh 48 | Mtb FBA inh conf 54 | GDH-TPI counter-2 44
CC1CCCN(Cc2nc3c(c(=O)n(C)c(=O)n3C)n2CCc2ccccc2)C1 (stereo unspecified)	none
O=C(CSc1cc(Cl)ccc1Cl)NCC(=O)Nc1ccc(F)c(F)c1F	none
O=c1cc(-c2ccccc2)oc2cc(O)ccc12	none
COc1ccc(/C=C\c2nc(=O)c3ccccc3o2)cc1	none
Cc1cc(C)n(-c2ccc(Oc3ccccc3)c(S(=O)(=O)O)c2)n1	none
COCCNC(=O)c1ccc(CS(=O)(=O)c2cccc(C(F)(F)F)c2)o1	none
Cc1c(NC(=O)CN2CC(C)OC(C)C2)c(=O)n(-c2ccccc2)n1C (stereo unspecified)	none
CCS(=O)(=O)Nc1ccc(C2=NN(S(=O)(=O)CC)C(c3cccs3)C2)cc1 (stereo unspecified)	FBA Mtb inh 49.1 | Mtb FBA inh conf 146.9 | GDH-TPI counter-2 129.9
